Measured values published in PubChem BioAssay (EPA / NIEHS).
Records with an inconclusive call do not appear. The source made the active and inactive calls. How the source made its calls, unless noted: active means hit-call score of the fitted dose curve at least 0.9, where 1 is the maximum; inconclusive means response in the unintended direction; inactive means score below 0.9.

What was measured:
[1] = target: human Peroxisome Proliferator-activated Receptor delta (PPARd), PPARD (gene 5467) (UniProt Q03181); test: ATG_PPARd_TRANS: Attagene TRANS-FACTORIAL HepG2 Assay for human Peroxisome Proliferator-activated Receptor delta (PPARd) (AID 2283002)
Summary of the method: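 HepG2 cells transiently transfected with GAL4-UAS multiplexed reporter units driven by exogenous chimeric NR-GAL4 proteins; 24 h compound exposure. Reporter mRNA measured by RT-PCR, 6-FAM primer extension, HpaI digestion and capillary electrophoresis; gain of signal fitted relative to DMSO.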

[2] = target: human Retinoic Acid Receptor beta (RARb), RARB (gene 5915) (UniProt P10826); test: ATG_RARb_TRANS: Attagene TRANS-FACTORIAL HepG2 Assay for human Retinoic Acid Receptor beta (AID 2283004)
Summary of the method: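 Fluorescent capillary-electrophoresis detection of GAL4-UAS reporter mRNA defines the endpoint, with induction over DMSO-treated wells scored as activity. Transiently transfected human hepatoma HepG2 cells expressing exogenous NR–Gal4 proteins are exposed to test chemicals for 24 h.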

[3] = target: Peroxisome proliferator-activated receptor gamma (Homo sapiens) (UniProt P37231); test: ATG_PPARg_TRANS: Attagene TRANS-FACTORIAL HepG2 Assay for human Peroxisome Proliferator-activated Receptor-gamma (PPARg) (AID 2283007)
Summary of the method: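 Endpoint reflects upward reporter mRNA change versus DMSO controls. Setup: transiently transfected HepG2, GAL4-UAS reporters driven by chimeric NR-Gal4, 24 h incubation, RT-PCR with capillary electrophoresis read-out.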

[4] = target: Nuclear receptor subfamily 1 group I member 2 (Homo sapiens) (UniProt O75469); test: ATG_PXR_TRANS: Attagene TRANS-FACTORIAL HepG2 Assay for human Pregnane X Receptor (PXR) (AID 2283008)
Summary of the method: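 HepG2 transfected (FuGene 6) with GAL4-UAS reporter units + PXR-Gal4 chimera; dosed 24 h. Total RNA → oligo(dT) RT → PCR → 6-FAM primer extension → HpaI cut → CE. Gain-of-signal vs DMSO.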

[5] = target: human RAR-related Orphan Receptor gamma (RORg), RORC (gene 6097) (UniProt P51449); test: ATG_RORg_TRANS: Attagene TRANS-FACTORIAL HepG2 Assay for human RAR-related Orphan Receptor gamma (RORg) (AID 2283011)
Summary of the method: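 Chimeric RORg-Gal4 transactivation in transfected HepG2; 24 h exposure; RT-PCR/capillary electrophoresis readout of reporter mRNA, DMSO baseline.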

[6] = target: Retinoic acid receptor RXR-alpha (Homo sapiens) (UniProt P19793); test: ATG_RXRa_TRANS: Attagene TRANS-FACTORIAL HepG2 Assay for human Retinoid X Receptor alpha (RXRa) (AID 2283012)
Summary of the method: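 Chimeric NR-GAL4 trans-activation in HepG2, 24 h treatment; reporter transcripts quantified by fluorescence on capillary electrophoresis, analysed for upward change from DMSO.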

[7] = target: human Retinoid X Receptor beta (RXRb), RXRB (gene 6257) (UniProt P28702); test: ATG_RXRb_TRANS: Attagene TRANS-FACTORIAL HepG2 Assay for human Retinoid X Receptor beta (RXRb) (AID 2283013)
Summary of the method: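 After a 24 h incubation with test chemical, transfected HepG2 cells carrying NR-Gal4 fusions and GAL4-UAS reporter transcription units yield RNA whose reporter cDNA is FAM-labelled, HpaI-cut and sized by capillary electrophoresis; increases over DMSO are scored.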

[8] = target: human Thyroid Receptor alpha (THRa1), THRA (gene 7067) (UniProt P10827); test: ATG_THRa1_TRANS: Attagene TRANS-FACTORIAL HepG2 Assay for human Thyroid Receptor alpha (THRa1) (AID 2283014)
Summary of the method: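 Measured here is mRNA from a GAL4-UAS reporter in transfected HepG2 cells carrying a Gal4-fused receptor, 24 h post-dose. DMSO served as negative control and baseline.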

[9] = read-out: Intercellular Adhesion Molecule 1 (ICAM1), ICAM1 (gene 3383); test: BSK_3C_ICAM1: BioMAP Diversity Plus: 3C Assay for Intercellular Adhesion Molecule 1 (ICAM1) Biomarker Activity (AID 2283003; active means hit-call score of the fitted dose curve at least 0.9, where 1 is the maximum; inactive means score below 0.9); settings: primary human endothelial cells (HUVEC); actives raise or lower the signal
Summary of the method: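 Using DMSO as baseline, bidirectional curve fitting was applied to ICAM-1 ELISA signals from HUVEC in the 3C system, measured 24 h after compound addition.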

[10] = BSK_3C_Proliferation: Cell Proliferation Assessment in the BioMAP Diversity Plus: 3C Assay (AID 2283006; active means hit-call score of the fitted dose curve at least 0.9, where 1 is the maximum; inactive means score below 0.9;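 further: potency may reflect either rise or fall in cell number versus DMSO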); settings: primary human endothelial cells (HUVEC)
Summary of the method: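 Measured here: sulforhodamine B (0.1%) staining of TCA-fixed sub-confluent umbilical vein endothelial cultures 48 h post-dosing, absorbance 560 nm. DMSO served as negative control and baseline; both signal gain and loss were modelled.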

[11] = read-out: E-selectin (Homo sapiens) (UniProt P16581); test: BSK_3C_Eselectin: BioMAP Diversity Plus: 3C Assay for Eselectin Biomarker Activity (AID 2283015; active means hit-call score of the fitted dose curve at least 0.9, where 1 is the maximum; inactive means score below 0.9;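 further: cell surface E-selectin protein quantified by ELISA 24 h after dosing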); settings: primary human endothelial cells (HUVEC); actives raise or lower the signal
Summary of the method: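 Endpoint derived by bidirectional fitting against DMSO vehicle; signal is ELISA-detected E-selectin from primary HUVEC at 24 h post-dosing, with parallel SRB staining (0.1% SRB, 560 nm) flagging cytotoxicity.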

[12] = read-out: Interleukin-1 alpha (IL1a), IL1A (gene 3552); test: BSK_BE3C_IL1a: BioMAP Diversity Plus: BE3C Assay for Interleukin-1 alpha (IL1a) Biomarker Activity (AID 2283016; active means hit-call score of the fitted dose curve at least 0.9, where 1 is the maximum; inactive means score below 0.9); settings: primary human bronchial epithelial cells; actives raise or lower the signal
Summary of the method: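 Measured in human lung primary bronchial epithelial cells: IL-1a by ELISA at 24 h after dosing, with bidirectional fitting against DMSO.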

[13] = read-out: Monocyte Chemoattractant Protein-1 (MCP1), CCL2 (gene 6347); test: BSK_3C_MCP1: BioMAP Diversity Plus: 3C Assay for Monocyte Chemoattractant Protein-1 (MCP1) Biomarker Activity (AID 2283017; active means hit-call score of the fitted dose curve at least 0.9, where 1 is the maximum; inactive means score below 0.9); settings: primary human endothelial cells (HUVEC); actives raise or lower the signal
Summary of the method: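 Using human vascular primary endothelium, researchers measured MCP-1 by ELISA 24 h after treatment, with DMSO serving as negative control for bidirectional fitting.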

[14] = read-out: Monocyte Chemoattractant Protein-1 (MCP1), CCL2 (gene 6347); test: BSK_4H_MCP1: BioMAP Diversity Plus: 4H Assay for Monocyte Chemoattractant Protein-1 (MCP1) Biomarker Activity (AID 2283018; active means hit-call score of the fitted dose curve at least 0.9, where 1 is the maximum; inactive means score below 0.9); settings: primary human endothelial cells (HUVEC); actives raise or lower the signal
Summary of the method: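 Primary human umbilical vein endothelium is exposed to chemical for 24 h before MCP-1 is assayed by ELISA. Concentration-response fitted bidirectionally relative to DMSO.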

[15] = read-out: Human Leukocyte Antigen - DR isotype (HLADR), HLA-DRA (gene 3122); test: BSK_3C_HLADR: BioMAP Diversity Plus: 3C Assay for Human Leukocyte Antigen - DR isotype (HLADR) Biomarker Activity (AID 2283019; active means hit-call score of the fitted dose curve at least 0.9, where 1 is the maximum; inactive means score below 0.9;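 further: ELISA of cell-surface HLA-DR on HUVEC 24 h after dosing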); settings: primary human endothelial cells (HUVEC); actives raise or lower the signal
Summary of the method: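 Compound added to primary HUVEC cultures, 24 h incubation, then HLA-DR determined by ELISA; endpoint derived by bidirectional fitting relative to DMSO negative control.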

[16] = read-out: Interleukin-8 (IL8), CXCL8 (gene 3576); test: BSK_3C_IL8: BioMAP Diversity Plus: 3C Assay for Interleukin-8 (IL8) Biomarker Activity (AID 2283020; active means hit-call score of the fitted dose curve at least 0.9, where 1 is the maximum; inactive means score below 0.9); settings: primary human endothelial cells (HUVEC); actives raise or lower the signal
Summary of the method: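 Using DMSO-treated wells as the baseline, bidirectional curve fitting was applied to ELISA-measured IL-8 from human umbilical vein endothelial cultures sampled 24 h after compound addition.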

[17] = target: human Retinoic Acid Receptor gamma (RARg), RARG (gene 5916) (UniProt P13631); test: ATG_RARg_TRANS: Attagene TRANS-FACTORIAL HepG2 Assay for human Retinoic Acid Receptor gamma (RARg) (AID 2283009)
Summary of the method: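 Gain-of-signal relative to DMSO is reported from fluorescent capillary electrophoresis of RT-PCR reporter products. These came from HepG2 cells expressing transfected RARg-GAL4 chimeras with UAS reporters, harvested 24 h after dosing.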

[18] = target: human RAR-related Orphan Receptor beta (RORb), RORB (gene 6096) (UniProt Q92753); test: ATG_RORb_TRANS: Attagene TRANS-FACTORIAL HepG2 Assay for human RAR-related Orphan Receptor beta (RORb) (AID 2283010)
Summary of the method: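 Multiplexed transcription-factor reporter assay: HepG2 cells transiently carrying NR-Gal4/GAL4-UAS constructs, 24 h treatment, mRNA quantified by RT-PCR plus capillary electrophoresis fluorescence; activity scored as induction over DMSO.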

[19] = target: Retinoic acid receptor alpha (Homo sapiens) (UniProt P10276); test: ATG_RARa_TRANS: Attagene TRANS-FACTORIAL HepG2 Assay for human Retinoic Acid Receptor alpha (RARa) (AID 2283005)
Summary of the method: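 HepG2 transiently transfected with multiplex GAL4-UAS reporter units including a human RARa–GAL4 chimera; 24 h compound exposure. Reporter mRNA quantified by RT-PCR, 6-FAM labeling and capillary electrophoresis; gain of signal versus DMSO.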

Measured: AC50

Chain of Peroxisome proliferator-activated receptor gamma (Homo sapiens) (P37231 whole entry, looked up, the tested form may be a part): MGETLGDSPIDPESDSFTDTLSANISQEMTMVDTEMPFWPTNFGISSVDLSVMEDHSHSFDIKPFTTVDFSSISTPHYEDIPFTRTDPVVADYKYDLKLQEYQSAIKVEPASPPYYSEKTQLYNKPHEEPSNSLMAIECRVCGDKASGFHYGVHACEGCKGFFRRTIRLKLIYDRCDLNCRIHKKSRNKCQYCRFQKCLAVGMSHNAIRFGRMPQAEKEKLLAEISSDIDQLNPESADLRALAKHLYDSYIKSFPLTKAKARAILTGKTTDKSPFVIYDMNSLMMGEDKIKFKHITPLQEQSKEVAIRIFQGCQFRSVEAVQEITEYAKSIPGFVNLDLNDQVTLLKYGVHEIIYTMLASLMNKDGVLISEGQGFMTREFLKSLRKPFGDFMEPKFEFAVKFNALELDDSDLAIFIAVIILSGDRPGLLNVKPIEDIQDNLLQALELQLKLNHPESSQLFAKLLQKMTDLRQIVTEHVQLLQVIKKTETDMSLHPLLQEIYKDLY
Chain of human Thyroid Receptor alpha (THRa1), THRA (gene 7067) (P10827 whole entry, looked up, the tested form may be a part): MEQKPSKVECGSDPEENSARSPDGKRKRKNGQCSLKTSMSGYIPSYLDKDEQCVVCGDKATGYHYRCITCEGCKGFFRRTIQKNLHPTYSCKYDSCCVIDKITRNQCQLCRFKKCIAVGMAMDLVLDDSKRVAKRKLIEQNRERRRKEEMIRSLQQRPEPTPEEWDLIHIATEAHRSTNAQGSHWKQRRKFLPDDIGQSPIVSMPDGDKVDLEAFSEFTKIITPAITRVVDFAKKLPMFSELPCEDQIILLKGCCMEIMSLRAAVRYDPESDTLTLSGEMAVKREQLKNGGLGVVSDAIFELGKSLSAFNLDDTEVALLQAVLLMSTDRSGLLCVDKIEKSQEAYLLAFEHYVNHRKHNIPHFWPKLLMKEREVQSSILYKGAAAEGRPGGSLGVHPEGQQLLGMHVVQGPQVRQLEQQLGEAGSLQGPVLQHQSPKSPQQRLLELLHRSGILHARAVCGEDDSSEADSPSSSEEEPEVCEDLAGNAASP
Chain of human RAR-related Orphan Receptor gamma (RORg), RORC (gene 6097) (P51449 whole entry, looked up, the tested form may be a part): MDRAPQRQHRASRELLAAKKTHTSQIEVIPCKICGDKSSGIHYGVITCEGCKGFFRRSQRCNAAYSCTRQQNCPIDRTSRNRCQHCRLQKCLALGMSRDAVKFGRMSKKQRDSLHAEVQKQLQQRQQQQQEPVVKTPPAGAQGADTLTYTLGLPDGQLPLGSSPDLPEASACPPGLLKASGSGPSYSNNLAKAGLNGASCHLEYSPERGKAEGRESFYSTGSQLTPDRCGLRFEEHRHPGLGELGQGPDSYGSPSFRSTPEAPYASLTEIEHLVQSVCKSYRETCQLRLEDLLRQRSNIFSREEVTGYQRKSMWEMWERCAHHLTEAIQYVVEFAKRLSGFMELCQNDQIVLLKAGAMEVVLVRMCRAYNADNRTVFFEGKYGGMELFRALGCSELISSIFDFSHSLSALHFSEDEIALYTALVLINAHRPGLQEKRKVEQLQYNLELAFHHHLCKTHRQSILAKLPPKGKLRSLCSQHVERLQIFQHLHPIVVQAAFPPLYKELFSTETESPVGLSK
Chain of human Retinoic Acid Receptor gamma (RARg), RARG (gene 5916) (P13631 whole entry, looked up, the tested form may be a part): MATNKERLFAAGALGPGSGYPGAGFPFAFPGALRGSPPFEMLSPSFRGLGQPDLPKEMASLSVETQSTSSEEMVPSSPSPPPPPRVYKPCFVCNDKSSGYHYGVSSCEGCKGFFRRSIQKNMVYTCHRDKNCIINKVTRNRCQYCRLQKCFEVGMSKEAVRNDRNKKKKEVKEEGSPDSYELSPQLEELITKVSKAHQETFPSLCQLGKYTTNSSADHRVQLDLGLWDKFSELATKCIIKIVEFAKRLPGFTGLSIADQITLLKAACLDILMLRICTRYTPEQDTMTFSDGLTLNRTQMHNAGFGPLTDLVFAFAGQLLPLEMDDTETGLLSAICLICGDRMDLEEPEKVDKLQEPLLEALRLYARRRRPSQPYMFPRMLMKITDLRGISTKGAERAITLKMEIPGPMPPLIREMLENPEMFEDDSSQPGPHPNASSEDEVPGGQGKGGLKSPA
Chain of Retinoic acid receptor RXR-alpha (Homo sapiens) (P19793 whole entry, looked up, the tested form may be a part): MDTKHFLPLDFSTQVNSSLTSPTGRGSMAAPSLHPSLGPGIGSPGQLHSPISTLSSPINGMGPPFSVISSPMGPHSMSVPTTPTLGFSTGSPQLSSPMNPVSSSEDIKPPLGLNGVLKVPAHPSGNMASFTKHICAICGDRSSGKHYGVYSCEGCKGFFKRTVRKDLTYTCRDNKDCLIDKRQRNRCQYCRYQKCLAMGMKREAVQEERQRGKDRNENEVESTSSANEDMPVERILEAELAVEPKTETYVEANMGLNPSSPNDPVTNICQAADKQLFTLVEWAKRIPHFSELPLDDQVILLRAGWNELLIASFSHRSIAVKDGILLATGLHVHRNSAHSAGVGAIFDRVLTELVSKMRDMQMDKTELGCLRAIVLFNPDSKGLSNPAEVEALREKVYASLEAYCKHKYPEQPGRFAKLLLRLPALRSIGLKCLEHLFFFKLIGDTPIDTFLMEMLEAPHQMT
Chain of Nuclear receptor subfamily 1 group I member 2 (Homo sapiens) (O75469 whole entry, looked up, the tested form may be a part): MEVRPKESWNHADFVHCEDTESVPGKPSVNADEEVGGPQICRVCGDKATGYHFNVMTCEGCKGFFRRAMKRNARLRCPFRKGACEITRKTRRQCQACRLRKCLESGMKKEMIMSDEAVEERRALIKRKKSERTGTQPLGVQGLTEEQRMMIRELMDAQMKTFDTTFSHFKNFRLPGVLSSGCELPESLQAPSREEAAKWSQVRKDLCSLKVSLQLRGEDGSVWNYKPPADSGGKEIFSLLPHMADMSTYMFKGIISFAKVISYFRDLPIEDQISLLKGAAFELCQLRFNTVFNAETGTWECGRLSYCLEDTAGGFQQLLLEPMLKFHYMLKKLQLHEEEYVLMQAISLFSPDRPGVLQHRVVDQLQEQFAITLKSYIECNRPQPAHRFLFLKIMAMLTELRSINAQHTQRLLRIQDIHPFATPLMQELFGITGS
Chain of human Retinoic Acid Receptor beta (RARb), RARB (gene 5915) (P10826 whole entry, looked up, the tested form may be a part): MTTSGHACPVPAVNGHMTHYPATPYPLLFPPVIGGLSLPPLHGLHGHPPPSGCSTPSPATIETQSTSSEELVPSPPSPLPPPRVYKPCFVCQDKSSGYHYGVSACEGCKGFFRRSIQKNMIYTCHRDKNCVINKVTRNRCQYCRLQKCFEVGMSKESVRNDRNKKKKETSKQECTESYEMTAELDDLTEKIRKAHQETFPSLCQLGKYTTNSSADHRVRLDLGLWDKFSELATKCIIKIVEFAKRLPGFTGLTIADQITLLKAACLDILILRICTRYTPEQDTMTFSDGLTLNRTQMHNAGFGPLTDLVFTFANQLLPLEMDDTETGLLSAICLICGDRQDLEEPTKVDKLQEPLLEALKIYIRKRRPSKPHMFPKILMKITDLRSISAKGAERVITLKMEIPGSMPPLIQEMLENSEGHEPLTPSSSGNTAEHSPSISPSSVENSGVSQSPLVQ
Chain of human Retinoid X Receptor beta (RXRb), RXRB (gene 6257) (P28702 whole entry, looked up, the tested form may be a part): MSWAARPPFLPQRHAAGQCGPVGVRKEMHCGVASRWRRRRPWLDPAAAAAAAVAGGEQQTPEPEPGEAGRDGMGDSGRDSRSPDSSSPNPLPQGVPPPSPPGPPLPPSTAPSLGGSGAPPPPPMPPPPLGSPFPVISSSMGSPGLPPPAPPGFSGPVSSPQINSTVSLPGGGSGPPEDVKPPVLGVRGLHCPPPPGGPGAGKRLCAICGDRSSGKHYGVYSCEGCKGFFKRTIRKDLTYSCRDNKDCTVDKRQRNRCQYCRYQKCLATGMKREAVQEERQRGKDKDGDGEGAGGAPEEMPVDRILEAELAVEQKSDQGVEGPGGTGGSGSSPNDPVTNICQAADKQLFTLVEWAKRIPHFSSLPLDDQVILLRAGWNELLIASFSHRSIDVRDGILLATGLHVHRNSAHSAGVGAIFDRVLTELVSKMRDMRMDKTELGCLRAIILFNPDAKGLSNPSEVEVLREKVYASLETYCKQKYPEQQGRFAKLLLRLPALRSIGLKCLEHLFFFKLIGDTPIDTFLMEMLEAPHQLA
Chain of human Peroxisome Proliferator-activated Receptor delta (PPARd), PPARD (gene 5467) (Q03181 whole entry, looked up, the tested form may be a part): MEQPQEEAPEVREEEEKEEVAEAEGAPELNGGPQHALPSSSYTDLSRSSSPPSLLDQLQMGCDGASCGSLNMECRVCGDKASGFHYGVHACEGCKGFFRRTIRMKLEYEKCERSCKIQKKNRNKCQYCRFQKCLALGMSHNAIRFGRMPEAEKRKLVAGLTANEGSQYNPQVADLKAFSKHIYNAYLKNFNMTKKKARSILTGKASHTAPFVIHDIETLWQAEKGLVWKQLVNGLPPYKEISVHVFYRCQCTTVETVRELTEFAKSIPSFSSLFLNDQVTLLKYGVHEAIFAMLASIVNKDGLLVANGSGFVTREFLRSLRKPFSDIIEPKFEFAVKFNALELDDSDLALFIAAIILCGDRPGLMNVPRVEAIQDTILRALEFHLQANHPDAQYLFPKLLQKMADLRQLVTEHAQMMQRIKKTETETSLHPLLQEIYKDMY
Chain of Retinoic acid receptor alpha (Homo sapiens) (P10276 whole entry, looked up, the tested form may be a part): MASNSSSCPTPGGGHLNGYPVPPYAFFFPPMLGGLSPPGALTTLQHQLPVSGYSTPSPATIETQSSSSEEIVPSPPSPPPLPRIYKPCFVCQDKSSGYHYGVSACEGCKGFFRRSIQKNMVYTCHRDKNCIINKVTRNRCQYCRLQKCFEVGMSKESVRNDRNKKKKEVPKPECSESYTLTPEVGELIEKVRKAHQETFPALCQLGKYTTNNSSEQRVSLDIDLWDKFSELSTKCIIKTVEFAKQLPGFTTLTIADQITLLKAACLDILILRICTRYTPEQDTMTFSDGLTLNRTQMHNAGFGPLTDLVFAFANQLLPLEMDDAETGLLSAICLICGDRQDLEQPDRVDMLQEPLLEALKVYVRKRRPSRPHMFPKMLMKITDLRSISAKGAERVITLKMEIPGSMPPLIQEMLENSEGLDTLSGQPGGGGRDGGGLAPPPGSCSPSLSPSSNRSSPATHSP

CC1(CO)CN(c2ccccc2)NC1=O (stereo unspecified)
inactive: [1] | [2] | [3] | [4] | [5]

C=C(C)[C@@H]1CCC2=CC(=O)C[C@@H](C)[C@]2(C)C1
inactive: [1] | [3] | [4] | [6] | [7]

Cc1c(Cl)c(=O)oc2cc(O)ccc12
inactive: [1] | [4] | [6] | [7] | [8]
active: [3] 100 µM

O=C=NC1CCC(CC2CCC(N=C=O)CC2)CC1 (stereo unspecified)
active: [10] 23.2 µM
not listed: [2] | [3] | [8] | [17] | [18] | [19]
inactive: all other assays above

O=c1oc(=O)c2cc3c(=O)oc(=O)c3cc12
inactive: [1] | [3] | [4] | [17] | [5] | [6]

CNC(=O)Oc1ccc2c(c1)[C@]1(C)CCN(C)[C@@H]1N2C
inactive: [1] | [3] | [4]

COc1ccnc(CS(=O)c2nc3cc(OC(F)F)ccc3[nH]2)c1OC (stereo unspecified)
inactive: [1] | [3] | [4] | [18] | [5] | [6] | [7]

CC1CC(OC(=O)c2ccccc2O)CC(C)(C)C1 (stereo unspecified)
inactive: [1] | [2] | [19] | [3] | [4] | [17] | [5] | [8]

CC(C)=CCC[C@](C)(O)[C@@H]1CC=C(C)CC1
inactive: [1] | [2] | [19] | [3] | [17] | [18] | [5] | [6] | [7]

CC(C)OP(=O)(CP(=O)(OC(C)C)OC(C)C)OC(C)C
inactive: [1] | [3] | [5] | [7] | [8]
active: [4] 3.27 µM

CC1=CCC2C(C1)C2(C)C (stereo unspecified)
active: [4] 10.7 µM
inactive: [1] | [3] | [5] | [6] | [7] | [8]

CCOc1ccccc1OCC
inactive: [1] | [3] | [4] | [6] | [7] | [8]

CC(C)(Oc1ccc(CCNC(=O)c2ccc(Cl)cc2)cc1)C(=O)O
active: [1] 79.4 µM | [3] 27.6 µM
inactive: [4]

CC(C)=CCC/C(C)=C/COC=O
inactive: [1] | [3] | [4] | [5] | [6] | [7] | [8]
